A selection: hits, their analogues and other compounds. The true share with any hit is near 2.2%.
A549 tox = Nrf2 qHTS screen for inhibitors: counterscreen for cytotoxicity. A549 ARE-Fluc cells, CellTiter-Fluor viability, 18-24 h. Potency, µM (doses to about 46 µM), actives largely listed as inhibitors. 390,000 tested, 0.16% active
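A549 ARE-Fluc cells in 5% FBS OPTI-MEM, 5000 cells/well, rested 2 h then exposed to compounds in concentration-response for 18-24 h at 37 °C. Viability by CellTiter-Fluor fluorescence (Ex 405/Em 525) after 30 min; luciferase luminescence (BugLite, 15 min, RT) read afterwards.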
miR-21 reporter = qHTS Assay for Modulators of miRNAs and/orActivators of miR-21; HeLa miR-21 FLuc reporter, luciferase, 48 h; Potency, µM (titrated, usually from 38.3 µM), hits mostly activators; 340,000 tested, under 10 active;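 note: miR-21 action dims this reporter so a rising signal means less miR-21 action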
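Using DMEM plus 10% FBS, HeLa miR-21-FLuc cells are incubated with test compounds (final up to about 40uM) for 48 hours; firefly luciferase signal is then imaged following reagent-mediated lysis.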
GALK inh = qHTS Assay for Inhibitors of Human Galactokinase (GALK) | P51570 | Purified GALK, Kinase-Glo residual ATP luminescence | Potency, µM (highest dose often 57.5 µM), most hits filed as inhibitors | 270,000 tested, 0.007% active
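Kinase-Glo Plus luminescence measured ATP left after a 1 h room-temperature reaction. The reaction used 5 nM GALK, 100 uM galactose and 35 uM ATP at pH 8.0 (20 mM HEPES, 5 mM MgCl2, 60 mM NaCl, 1 mM DTT, 0.01% BSA).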
Nrf2 activator = qHTS of Nrf2 Activators | AREc32 ARE-luciferase reporter (MCF7-derived line), luminescence, 24 h | Potency, µM (series often up to 46.1 µM), usual class: activators | 410,000 tested, 0.31% active | AID 624171, 2012; note: nearly all actives have a fitted effect of over 65% in size
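Each well held 1000 AREc32 cells, which were incubated with compound for 24 hr at 37 deg C after overnight attachment, and ARE reporter activity was quantified by firefly luciferase luminescence.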
PI4K2A inh = qHTS for small molecular inhibitors of PI4K2A | Phosphatidylinositol 4-kinase type 2-alpha (Homo sapiens), Q9BTU6 | purified PI4K2A, ADP-Glo luminescence, 1 h; active compounds read low | activity change, negative = inhibition, % at 76.9 µM | 420,000 tested, 0.13% active | AID 1346378, 2018; in the data active = activity change below about -50%; inconclusive = mostly about -30% to -49%
Target sequence (Q9BTU6 whole entry, looked up): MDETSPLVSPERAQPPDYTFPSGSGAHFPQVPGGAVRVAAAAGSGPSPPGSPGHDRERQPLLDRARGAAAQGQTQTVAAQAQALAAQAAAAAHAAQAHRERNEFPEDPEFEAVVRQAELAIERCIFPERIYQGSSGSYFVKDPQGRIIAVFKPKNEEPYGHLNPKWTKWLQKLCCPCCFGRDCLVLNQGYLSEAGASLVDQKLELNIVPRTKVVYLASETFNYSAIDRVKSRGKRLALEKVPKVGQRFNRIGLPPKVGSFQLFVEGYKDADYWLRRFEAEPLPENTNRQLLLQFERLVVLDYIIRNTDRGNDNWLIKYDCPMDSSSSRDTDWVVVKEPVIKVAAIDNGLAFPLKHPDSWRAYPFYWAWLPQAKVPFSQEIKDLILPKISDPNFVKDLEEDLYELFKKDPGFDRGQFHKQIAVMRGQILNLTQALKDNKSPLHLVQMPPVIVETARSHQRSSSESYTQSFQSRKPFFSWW
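ADP-Glo luminescence measured ADP generated by PI4K2A enzyme (4 ug/mL before mixing) with 1.2 mM PI substrate (pre-mix) and 300 microM ATP (pre-mix). Tris pH7.5 buffer with MgCl2, Triton X-100; 1 h reaction at ambient temperature.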
Nrf2 block = Nrf2 qHTS screen for inhibitors. A549 ARE-Fluc reporter, luciferase luminescence, 18-24 h. 360,000 tested, 2.1% active. Potency, µM (series often up to 46 µM), actives largely listed as inhibitors; note: nearly all actives have a fitted effect of over 60% in size
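Reporter: ARE-Fluc in A549. Exposure: 18-24 h, 37 °C, 5% CO2, 5% FBS OPTI-MEM. Readouts: fluorescent cytotoxicity (CellTiter-Fluor), then luminescent Nrf2 signal after BugLite.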
Numbers stand for hits; i = inactive; ? = inconclusive; nt = not tested or not shown; ! = not confirmed by another sample; [ ] = another dose, or the depositor's remark. Unless noted, calls come from the whole dose curve; as a rule, active = well fitted curve in the direction sought with a large enough effect; inconclusive = small, poorly fitted or top-dose-only effect, or another doubt; inactive = no such curve, though single readings can be large; an effect the other way counts as inactive or inconclusive.

SMILES	A549 tox	miR-21 reporter	GALK inh	Nrf2 activator	PI4K2A inh	Nrf2 block
O=C(Nc1nc2ncccn2c1-c1ccc(F)cc1)C1CC1	nt	nt	nt	nt	i	nt
COC(=O)[C@]12C[C@H](CC(=O)NCc3ccccc3)C(=O)N(Cc3cccc4ccccc34)C1=C[C@H](C1CCCC1)O[C@@H]2C	nt	nt	nt	nt	i	nt
CN(C)S(=O)(=O)c1cc(NC(=O)c2ccc(-n3ccnc3)c([N+](=O)[O-])c2)ccc1Cl	i	i	i	i	i	18µM
Cc1cc(C)c(Cc2c(C)nc3c(C(=O)NCc4ccco4)cnn3c2C)c(C)c1	?	i	i	i	i	18µM
CCOc1cccc(CNc2ccc(O)cc2)c1OCc1ccccc1Cl	i	?	i	?	-53!	i
COc1cccc(N2CCN(CC(=O)NCc3cccc(OC)c3OC)CC2)c1	nt	nt	nt	nt	i	nt
Cc1cccc(N2CCN(CC(=O)Nc3ccccc3[N+](=O)[O-])CC2)c1C	i	i	i	i	i	21µM
COc1ccc(C2c3[nH]c4ccccc4c3CCN2C(=O)CCC2CCCC2)cc1 (stereo not drawn)	i	i	nt	i	i	nt
O=C(CC(=O)c1ccccc1)c1ccccc1	i	nt	nt	14.1µM	i	i
CN1CCCN=C1/C=C/c1cccs1	i	i	i	i	i	i
CCOc1cccc(CNc2ccc(O)cc2)c1OCc1ccc(Cl)cc1Cl	i	i	i	i	-58	nt
CCN(C1CCCCC1)S(=O)(=O)c1ccc(S(=O)(=O)NCc2ccncc2)cc1	i	i	i	i	i	8.2µM
O=C(Nc1ccc(CN2CCS(=O)(=O)CC2)cc1)c1ccc(C(F)(F)F)cc1	i	i	nt	i	i	18.4µM
OC(c1ccccc1)(c1ccccc1)C1CCN(CCCNc2ccc(Cl)cc2Cl)CC1	nt	nt	nt	nt	i	nt
CC[n+]1ccccc1/C=C/c1ccc(N(C)C)cc1	10µM	?	i	i	i	5.8µM
O=C(O)c1cc(N2N=C(C(F)(F)F)/C(=C/C=C/c3ccco3)C2=O)ccc1Cl	i	i	i	i	-67	?
COc1nc(N(C)S(=O)(=O)c2ccc(C)cc2)nc(C)c1Br	i	i	i	i	i	4.1µM
COc1ccc(NS(=O)(=O)c2ccc3c(c2)Cc2ccccc2-3)cn1	i	i	i	i	i	16µM
Cc1ccc(S(=O)(=O)N2CCN(c3nc(C#N)nc4ccccc34)CC2)cc1	i	nt	nt	nt	nt	i
Nc1c(NC/C=C\COc2cc(CN3CCCCC3)ccn2)c(=O)c1=O	nt	nt	nt	nt	i	nt
N#CCC[C@@H]1CC[C@]2(CCCN(C(=O)C3CCCCC3)C2)O1	nt	nt	nt	nt	i	nt
CC(=O)N1CCN(c2ccc(NC(=O)c3ccc(N4CCCC4)c([N+](=O)[O-])c3)cc2Cl)CC1	i	i	i	i	i	23µM
CC(C)C(OC(=O)CNC(=O)c1ccccc1)C(=O)Nc1cc(C(F)(F)F)ccc1Cl (stereo not drawn)	i	nt	nt	nt	nt	i
COc1ccc(NC(=O)CSc2ccc(NC(C)=O)cc2)cc1S(=O)(=O)N1CCOCC1	i	nt	nt	i	i	i
Cc1nc2ccccc2c2oc(C(=O)NCCCN3CCCC(C)C3)cc12 (stereo not drawn)	21µM	i	i	i	i	?
SMILES	A549 tox	miR-21 reporter	GALK inh	Nrf2 activator	PI4K2A inh	Nrf2 block
CC(C)(C)OC(=O)NS(=O)(=O)Nc1ccccc1Br	i	nt	nt	nt	nt	i
CCC1CCCCN1S(=O)(=O)c1ccc(C(=O)Nc2nnc(-c3ccccc3Cl)o2)cc1 (stereo not drawn)	?	i	i	i	i	5.2µM
S=c1[nH]nc(Cc2c[nH]c3ccccc23)o1	i	i	i	i	i	i
N#Cc1ccc(/C=C2\CC3(OC(=O)c4ccc(F)cc4)CCCN2C3)cc1 (stereo not drawn)	nt	nt	nt	nt	i	nt
CCC(=O)NC(c1ccc(C)s1)c1cc(Cl)c2cccnc2c1O (stereo not drawn)	i	nt	nt	nt	nt	i
CCn1c2c(c(=N)c3ccccc31)CCC2	i	i	i	i	i	13µM
COc1ccc(NS(=O)(=O)c2cccc(C(=O)OCC(=O)N3CCN(c4ccc(OC)cc4)CC3)c2)cc1	i	nt	nt	i	i	20.6µM
CCCCCc1ccc(NC(=O)OCCCN2CCC3(CCC(c4ccccc4)CC3)C2=O)cc1 (stereo not drawn)	nt	nt	nt	nt	i	nt
CCOc1ccc(NC(=O)c2ccncc2)cc1	i	i	i	i	i	i
CCC(C)N(C(=O)CSc1ncnc2sccc12)C1CCS(=O)(=O)C1 (stereo not drawn)	i	nt	nt	i	i	i
CN(C)CCOC(c1ccccc1)c1ccc(Br)cc1 (stereo not drawn)	nt	nt	nt	nt	i	nt
O=[N+]([O-])c1cccc(-c2cc3cccc[n+]3cc2-c2cccc([N+](=O)[O-])c2)c1	i	i	nt	i	i	i
CC(C)(C)c1ccc(C(=O)Nc2ccc(Cl)cc2)cc1	i	i	nt	i	i	?
Cc1cc2c(SCC(=O)NC3CCCCC3)ncnc2s1	i	i	i	i	i	?
CCOC(=O)[C@@]12CCCC=C1N(CCc1ccc(Cl)cc1)C(=O)[C@H]2CC(=O)N1CCCC1	nt	nt	nt	nt	i	nt
COCC1CCN(C(=O)c2cc(COc3cccc4cnccc34)on2)CC1	i	i	i	i	i	?
COc1ccccc1CNC(=S)NC1CCCCC1	?	i	i	i	i	15µM
O=C(Cn1ncc(Cl)c(Cl)c1=O)N1CCOCC1	?	?	i	11µM	i	i
CC(=O)Nc1ccc(OC2=NS(=O)(=O)c3ccccc32)cc1	i	nt	nt	nt	nt	?
N#Cc1ccc(/C=C2\CC3(OC(=O)C4CCCCC4)CCCN2C3)cc1 (stereo not drawn)	nt	nt	nt	nt	i	nt
Cc1oc(-c2ccc(C(=O)Nc3ccc(F)cc3)cc2)nc1COc1ccccc1	i	i	nt	i	i	i
O=C(Nc1ccc2c(c1)CCCN2C(=O)c1cccs1)c1c(F)cccc1F	i	i	i	i	i	i
CCOC(=O)C1=C(CN2CCN(c3cc(C)ccc3C)CC2)NC(=O)NC1c1ccc(Cl)cc1 (stereo not drawn)	i	i	nt	i	i	21µM
O=C(NC(=S)N(CCCCO)C1CCCCC1)c1sc2ccccc2c1Cl	?	i	i	i	i	12µM
N#Cc1nc(NCCCCO)nc(Nc2ccccc2)n1	i	nt	nt	nt	nt	i
S=c1[nH]nc(Cc2sc(-c3ccccc3)nc2-c2ccccc2)o1	i	i	28µM	i	i	nt
